A number with no mark means an inactive call. The source made the active and inactive calls.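 The calls were made as follows: active = inhibition of the reporter signal at or above 50%; inactive = inhibition below 50%.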
experiment: TLR3 IRF3 reporter activation blockers – cell-based, poly I:C stimulus, luciferase, 10K MLSCN set, primary screen (AID 602277); details: HEK293-TLR3 RL24 IRF3 luciferase reporter, at 10 µM, hits give high values

| Compound | inhibition |
| --- | --- |
| Cc1cccc2sc(NC(=O)CN(C)S(=O)(=O)c3cccs3)nc12 | -8.61% |
| CCOc1cc(NC(=O)c2ccco2)c(OCC)cc1NC(=O)Cc1cccc(OC)c1 | -45.9% |
| CC(=O)Nc1c2c(nn1-c1ccc(C)cc1C)CSC2 | -10.7% |
| CC(CC(=O)NC1CCSC1=O)c1ccccc1 (stereo not given) | 17% |
| Cc1c(C(=O)O)c(-c2ccccc2)nn1-c1ccccc1 | -3.71% |
| Cc1nnc(SCCn2c(Br)nc3c2c(=O)n(C)c(=O)n3C)s1 | -0.072% |
| COc1ccccc1NC(=O)Cc1noc(CSc2cc(C)c3ccccc3n2)n1 | -8.68% |
| COc1cccc2sc(NC(=O)c3ccc(S(=O)(=O)N4CCOCC4)cc3)nc12 | 9.3% |
| C=CCN(C(=O)CNC(=O)c1ccco1)C(C(=O)NC1CCCCC1)c1ccccc1F (stereo not given) | 10.3% |
| O=C(Nc1ccc(OC(=O)c2ccco2)cc1)c1ccco1 | -1.78% |
| CCOc1ccc2ccccc2c1C(=O)N1CCN(c2ccccc2)CC1 | 56.3% (active) |
| Cc1ccc(C)c2[nH]c(=O)c(CCNC(=O)CC(C)(C)C)cc12 | 16.5% |
| CC(=O)c1ccc(OCC(O)CN2CC(C)OC(C)C2)cc1 (stereo not given) | 16.8% |
| O=c1[nH]c(SCc2ccccc2Cl)nc2c1CCCC2 | 4.88% |
| CCCC(NC(=O)c1ccccc1)c1nc2ccccc2n1Cc1ccc(C(=O)OC)o1 (stereo not given) | 16.6% |
| O=C(NC1CCCC1)C(c1ccco1)N(Cc1ccccc1)C(=O)c1csnn1 (stereo not given) | 29.4% |
| O=C(Oc1cccc2cccnc12)c1cccc(-n2cnnn2)c1 | 24.5% |
| Cc1cc(C(N)=O)c2cc(Br)ccc2n1 | 32.5% |
| Cc1nc2ccc(S(=O)(=O)NC(C(=O)NCc3cccs3)C(C)C)cc2s1 (stereo not given) | 14.4% |
| CCN(CC)c1ccc(NC(=O)CN2C(=O)CC(C)(C)S(=O)(=O)c3ccccc32)c(C)c1 | -2.32% |

| Compound | inhibition |
| --- | --- |
| O=c1[nH]cnc2c1nc(SCc1ccccc1)n2C1OC(CO)C(O)C1O (stereo not given) | 24% |
| Cc1ncc(CSc2nc3ccccc3[nH]2)c(N)n1 | -10.7% |
| CN(C(=O)c1ccccc1Cl)c1ccccc1 | 18.4% |
| CCCSc1nc(N)c(C#N)c(-c2ccc(C)cc2)c1C#N | 9.67% |
| CC1(C)CC(=O)C2=C(C1)NC(=O)CC2C(=O)NCc1ccc(F)cc1 (stereo not given) | 5.77% |
| CCN(CC)CCCN1C(=O)C(=O)/C(=C(/O)c2ccc3c(c2)OCO3)C1c1ccccn1 (stereo not given) | 12.1% |
| CCOC(=O)C1CCN(c2cc(C)nc3cc(-c4cccc(F)c4)nn23)CC1 | -12.2% |
| COCCNC(=O)C(c1ccc(C)o1)N(Cc1ccc(OC)cc1)C(=O)Cn1nnc2ccccc21 (stereo not given) | 6.31% |
| CCN1CCN(c2ncnc3c2cnn3-c2ccc(C)cc2C)CC1 | 18.9% |
| Cc1cccc(C2c3c(n(C)c(=O)n(C)c3=O)N=C3c4ccccc4C(=O)C32)c1 (stereo not given) | 3.75% |
| CCOC(=O)c1cc2c(=O)n3ccccc3nc2n(CCCOC)c1=NC(C)=O | 9.93% |
| CCOc1ccccc1CNC(=O)CCN1C(=O)COc2ccccc21 | 2.75% |
| COc1cc2c(cc1OC)CN(C(=O)CSc1nc3[nH]ncc3c(=O)n1-c1ccccc1)CC2 | 23.1% |
| O=C(O)C1CC=CCC1C(=O)NCc1ccccc1 (stereo not given) | 11.4% |
| CCCNc1nc2c(c(=O)n(C)c(=O)n2C)n1Cc1cccc(C)c1 | 4.07% |
| Cc1ccc2c(c1)NC(=O)C(CC(=O)NC1CCCCC1C)O2 (stereo not given) | 1.78% |
| Cc1cccc(N2CCN(C(=O)CCn3c(=S)[nH]c4cc5c(cc4c3=O)OCO5)CC2C)c1 (stereo not given) | 38.2% |
| CC1CN(Cc2nc3c(c(=O)[nH]c(=O)n3C)n2CC(N)=O)CC(C)O1 (stereo not given) | 20.4% |
| Cc1[nH]nc(N=CC2=C(O)CC(C)(C)CC2=O)c1-c1ccccc1 | 13.8% |
| Cc1ccc(N2C(=O)c3ccccc3C2O)nc1 (stereo not given) | 41.4% |

From PubChem BioAssay
